# Screening data from PubChem.
# Most compounds without a hit are left out; they make up all but 6.9% or so of the library.
# Mdm2 MdmX PPI: inhibitors of human Mdm2-MdmX association, primary screen, cell-based, luminescence, split luciferase, SaOS-2, uHTS. AID 485346, 2010. inhibition, % at 8 µM. 3% of 330,000 active. SaOS-2 split-luciferase Mdm2/MdmX complementation;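 active = inhibition of at least 50% at 8 µM in the primary screen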
# Target sequence (O15151 whole entry, looked up): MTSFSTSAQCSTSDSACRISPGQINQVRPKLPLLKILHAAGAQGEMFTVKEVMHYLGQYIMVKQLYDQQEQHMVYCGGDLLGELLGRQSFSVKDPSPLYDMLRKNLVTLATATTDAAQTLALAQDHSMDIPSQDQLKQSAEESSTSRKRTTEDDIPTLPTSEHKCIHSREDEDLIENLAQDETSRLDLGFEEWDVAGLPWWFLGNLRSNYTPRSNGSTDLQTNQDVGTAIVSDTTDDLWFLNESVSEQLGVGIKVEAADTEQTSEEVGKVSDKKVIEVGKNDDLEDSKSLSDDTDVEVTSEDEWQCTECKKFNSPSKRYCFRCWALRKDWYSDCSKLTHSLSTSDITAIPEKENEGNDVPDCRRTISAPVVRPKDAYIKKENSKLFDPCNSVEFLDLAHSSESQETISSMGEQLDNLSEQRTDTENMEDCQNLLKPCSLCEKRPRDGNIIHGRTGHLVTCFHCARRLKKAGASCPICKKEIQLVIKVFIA
# Target sequence (Q00987 whole entry, looked up): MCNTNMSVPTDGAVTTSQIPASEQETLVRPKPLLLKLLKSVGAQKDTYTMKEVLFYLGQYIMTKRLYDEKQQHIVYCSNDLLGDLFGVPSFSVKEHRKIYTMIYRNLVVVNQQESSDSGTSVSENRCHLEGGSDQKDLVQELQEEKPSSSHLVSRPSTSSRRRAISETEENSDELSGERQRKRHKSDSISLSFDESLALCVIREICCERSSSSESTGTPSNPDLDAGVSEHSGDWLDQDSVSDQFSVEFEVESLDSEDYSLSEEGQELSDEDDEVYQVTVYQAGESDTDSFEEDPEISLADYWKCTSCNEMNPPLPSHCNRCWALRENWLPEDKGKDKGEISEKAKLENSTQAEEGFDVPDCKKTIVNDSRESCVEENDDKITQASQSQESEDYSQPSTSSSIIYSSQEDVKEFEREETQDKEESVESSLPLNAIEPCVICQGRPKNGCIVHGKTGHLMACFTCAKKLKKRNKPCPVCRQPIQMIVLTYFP
# CSC inhib: cancer stem cell viability inhibitors, primary screen, luminescence; 1.1% of 300,000 active; cancer stem cell-like cells viability; inhibition, % at 7.5 µM; AID 2717, 2010; in the data active = inhibition above about 75%; tested in HMLE shEcad cells
# SKKanGAS inh: S. pyogenes SKKanGAS growth inhibitors in kanamycin, primary screen, streptokinase expression inhibitor project, SKKanGAS strain, BacTiter-Glo luminescence; 1.3% of 300,000 active; inhibition, % at 7.5 µM; 6 h;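 active = mean replicate score, as percent of positive control median, at least 50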;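 note: strain carries kanamycin resistance gene driven by streptokinase promoter and grows in 40 µg/ml kanamycin; loss of luminescence reflects streptokinase promoter inhibition or plain growth inhibition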
# MPTP inh: mitochondrial permeability transition pore inhibitors, primary screen, biochemical, isolated mouse mitochondria, absorbance; Ca2+ swelling absorbance, 30 min; inhibition, % at 10 µM; 1.4% of 360,000 active; AID 602449, 2012;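 active = inhibition of 50% or more, scaled per plate between neutral and stimulator controls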
# Beta cell apopt: inhibitors of cytokine-induced beta cell apoptosis, primary screen, luminescence | INS-1E cytokine-induced death, ATP luminescence, 48 h; percent of positive-control rescue, neutral wells zero | protection from apoptosis, % (test concentration not listed) | 0.8% of 300,000 active | AID 435005, 2010;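 active = Every replicate reaches about 75%, or at least half do and their mean reaches it too, limit read from the data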;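 note: higher means more ATP so stronger rescue from cytokine killing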
# NR3A LBD binder: binders of NR3A ligand-binding domain, primary screen, biophysical, differential scanning fluorimetry, uHTS. NR3A LBD differential scanning fluorimetry, Tm shift; 0% = protein alone, 100% = glycine-bound protein. Tm shift relative to glycine control, % at 25 µM. 2.5% of 340,000 active. AID 1259313, 2017;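 active = melting temperature shift of at least 10% of the positive control shift, at one fixed dose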
# Numbers stand for hits; - = inactive; . = no result given.
SMILES,Mdm2 MdmX PPI,CSC inhib,SKKanGAS inh,MPTP inh,Beta cell apopt,NR3A LBD binder
CCOC(=O)[C@]12CCCC=C1N(CCC1=CCCCC1)C(=O)[C@H](CC(=O)NCc1cccs1)C2,.,.,.,-,.,.
CC(=O)Nc1ccc(NC(=O)CSc2nc(=O)n(Cc3cccnc3)c3c2CCC3)cc1,.,.,.,-,.,-
Cc1ccc(Nc2nnc(SCC(=O)c3ccc(O)cc3O)s2)cc1,-,-,-,-,-,26
Cc1ccc(CNC(=O)Cn2cnc(S(=O)(=O)N3CCC(C)CC3)c2)o1,-,-,-,-,-,-
CC1=C(C(=O)N(C)C)CC(CC(=O)NC2CCCCC2)C(=O)N1Cc1ccccc1 (configuration not stated),.,.,.,-,.,.
CCN(CC)Cc1ccc(OC)c(Cl)c1,-,-,-,-,-,13.9
O=C(N/N=C/c1ccc(Cl)c([N+](=O)[O-])c1)c1ccc2nc[nH]c2c1,-,-,-,-,-,13
O=C(Nc1ccc(-c2nc3cccnc3s2)cc1)c1ccco1,-,-,-,-,-,12
CC(=O)NC1=C(C#N)C(c2ccccc2)c2c(ccc3ccccc23)O1 (configuration not stated),-,78.2,-,-,-,-
N#Cc1c(Nc2ccccc2)sc(C(=O)c2ccccc2)c1N,-,-,-,-,-,-
COc1ccc(C2NN=C(c3c[nH]c4ccccc34)C2O)cc1 (configuration not stated),-,-,-,-,-,-
NC(=O)CSc1nc2scc(-c3ccc(Cl)cc3)c2c(=O)n1Cc1ccccc1,-,-,-,-,-,13
CC(c1ccccc1)N1C(=O)c2ccc(C(=O)Nc3ccc(Br)cc3C(=O)O)cc2C1=O (configuration not stated),-,-,53,-,-,-
O=C(N/N=C/c1ccc2c(c1)OCO2)c1ccc(COCC(F)(F)C(F)F)cc1,-,83,-,-,-,-
COc1ccc(OCCCC(=O)Nc2nc(-c3ccccn3)cs2)cc1,-,-,73,-,-,-
COc1cccc2sc(Nc3nc(-c4ccccn4)cs3)nc12,-,.,100,-,111,.
N#CCCN(C(=O)COC(=O)c1nc(Cl)ccc1Cl)c1ccccc1,-,-,-,-,-,-
COc1ccc2ccc(O)c(CN(C)CC(=O)Nc3ccccc3C(F)(F)F)c2c1,-,-,-,-,-,-
Cc1nc2c3ccccc3n(CCN3CCCCC3)c2s1,-,-,-,.,-,.
Cc1ccc(C(=O)NCC(=O)OCC(=O)N(CC(C)C)c2c(N)n(Cc3ccccc3)c(=O)[nH]c2=O)cc1,-,-,-,-,-,-
CCOc1ccc(NC(=O)CN2CC(c3ccccc3)CC2=O)cc1 (configuration not stated),-,-,-,-,-,-
COc1ccccc1NC(=O)Nc1ccccc1Br,-,-,-,-,-,-
O=C(Nc1cccc(-c2nc3ccccc3o2)c1)c1cccnc1,-,-,-,-,-,-
CN(C)S(=O)(=O)c1cccc(NC(=O)COC(=O)c2cn(-c3ccccc3)nc2-c2ccccc2)c1,-,.,-,-,.,13.7
CCOc1cc(/C=C2\SC(=N)N(c3nccs3)C2=O)ccc1OCCN1CCOCC1,-,-,80,-,-,-
SMILES,Mdm2 MdmX PPI,CSC inhib,SKKanGAS inh,MPTP inh,Beta cell apopt,NR3A LBD binder
COc1ccc(C(=O)N/N=C/c2ccc(OC)c(COc3ccc(F)cc3)c2)cc1,-,-,-,-,-,-
COc1ccc(-c2ccccc2)cc1NC(=O)[C@@H]1O[C@H](CO)[C@@H](O)[C@H]1O,.,.,.,-,.,.
N=C(N)c1ccc(N=Nc2c(O)ccc3c2[nH]c2ccccc23)cc1,.,.,.,-,.,29
Nc1c2c(nc3sc4c(c13)CCCC4)-c1ccccc1CC2,-,-,-,-,-,22
O=S(=O)(Nc1cc(Sc2cccc3cccnc23)c(O)c2ccccc12)c1ccccc1,.,.,91.4,.,.,.
COc1ccc2nc(/N=C(\N)NC(=O)C(C)(C)C)nc(C)c2c1,-,-,-,-,-,-
